A short description of assay [1]: ATG_CRE_CIS: Attagene CIS-FACTORIAL HepG2 Assay for human cAMP Responsive Element (CRE) binding protein 3 (AID 2282926). Particulars: HepG2 CRE cis-reporter, Attagene multiplexed mRNA; actives raise or lower the signal. The method, boiled down:
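Capillary electrophoresis of 6-FAM-labelled, HpaI-digested PCR products quantified reporter transcripts. These came from HepG2 transiently transfected with cis-element reporters and exposed to test chemicals for 24 hours, with DMSO defining baseline activity.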

In assay [2] the target is CCAAT/enhancer-binding protein beta (Homo sapiens) (UniProt P17676). The assay can be described thus: ATG_C_EBP_CIS: Attagene CIS-FACTORIAL HepG2 Assay for human CCAAT/Enhancer Binding Protein (C/EBP) beta (AID 2282927). Particulars: HepG2 Attagene cis-factorial transcription factor reporter; actives raise or lower the signal. The method, boiled down:
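Following a 24 h incubation with test chemical, transfected HepG2 cells yielded RNA whose reporter transcripts were quantified by RT-PCR and fluorescent capillary electrophoresis, with DMSO serving as baseline for bidirectional fitting.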

Assay [3] in a line: ATG_CMV_CIS: Attagene CIS-FACTORIAL HepG2 Assay for human CMV (Internal Marker) (AID 2282928).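 Also: endpoint acts as a background internal control marker rather than a target.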 Particulars: HepG2 CMV promoter reporter, transcription factor profiling; actives raise or lower the signal. The method, boiled down: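 Fluorescence intensity of RT-PCR-derived reporter fragments, resolved by capillary electrophoresis, gives the signal. HepG2 liver cells bearing transfected cis-element reporters were treated 24 h; activity in either direction was fit relative to DMSO-treated controls.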

Assay [4] is described as follows: ATG_DR4_LXR_CIS: Attagene CIS-FACTORIAL HepG2 Assay for human Liver X Receptor (LXR), DR4 submotif (AID 2282929). The following applies: HepG2 Attagene DR4 cis-reporter, mRNA transcription; actives raise or lower the signal. In outline:
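Cells were transfected with multiple reporter transcription units, exposed to chemicals for 24 hours, then lysed for RNA. Reporter mRNA induction was measured by RT-PCR with capillary electrophoresis detection and fitted in both directions relative to DMSO.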

Assay [5] can be described thus: ATG_AP_1_CIS: Attagene CIS-FACTORIAL HepG2 Assay for human Activator Protein 1 (AP-1) (AID 2282931). Particulars: HepG2 Attagene cis-factorial AP-1 reporter mRNA; actives raise or lower the signal. The method, boiled down:
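Endogenous transcription-factor activity in human HepG2 liver cells is read through a cis-promoter reporter transcript, sampled 24 h after dosing. Detection uses RT-PCR with capillary electrophoresis; values come from bidirectional fitting relative to DMSO.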

Assay [6] can be described thus: ATG_AP_2_CIS: Attagene CIS-FACTORIAL HepG2 Assay for human Activator Protein 2 (AP-2) (AID 2282932). The following applies: HepG2 AP-2 cis-reporter, Attagene transcription factor profiling; actives raise or lower the signal. In outline: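 Cells (HepG2) transfected with promoter-driven reporter constructs, treated 24 h. Total RNA reverse-transcribed, reporter cDNA PCR-amplified, FAM-labelled by primer extension, digested, resolved by capillary electrophoresis. Activity fitted both directions versus DMSO.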

Assay [7] is described as follows: ATG_BRE_CIS: Attagene CIS-FACTORIAL HepG2 Assay for human Bone Morphogenetic Protein (BMP) Response Element (BRE) (AID 2282933). Particulars: HepG2 BMP response element reporter, Attagene transcription factor profiling; actives raise or lower the signal. In outline:
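HepG2 cells transiently transfected with CIS reporter units (endogenous TF activity, BMP response element), dosed 24 h. Reporter mRNA quantified by RT-PCR, fluorescent labelling and capillary electrophoresis; bidirectional fit vs DMSO baseline.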

For assay [8], the target named is Transcription factor E2F1 (Homo sapiens) (UniProt Q01094). In words: ATG_E2F_CIS: Attagene CIS-FACTORIAL HepG2 Assay for human E2F Transcription Factor 1 (AID 2282935). The following applies: HepG2 Attagene cis-reporter, E2F reporter RNA transcripts; actives raise or lower the signal. In outline:
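First, HepG2 cells were transfected with reporter transcription units. Next, they were dosed for 24 h. Then RNA was isolated, converted to cDNA, PCR-amplified, FAM-labeled, HpaI-digested and analyzed by capillary electrophoresis.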

The nature of assay [9]: ATG_E_Box_CIS: Attagene CIS-FACTORIAL HepG2 Assay for human Enhancer Box (E-box) (AID 2282936). The following applies: HepG2 E-box cis-reporter transcription, actives raise or lower the signal. The method, boiled down:
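Endogenous transcription factor activity was sensed in human HepG2 liver cells through transfected cis-promoter reporter units. After 24 h of dosing, total RNA was reverse-transcribed and reporter cDNA resolved by capillary electrophoresis.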

Assay [10] in a line: ATG_M_61_CIS: Attagene CIS-FACTORIAL HepG2 Assay for M61 Transcription Factor (Internal Marker) (AID 2282937). Particulars: HepG2 Attagene CIS-FACTORIAL M61 internal marker reporter; actives raise or lower the signal. In outline:
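Cells were transfected with reporter units under cis-regulatory promoters, treated with chemicals for 24 h, then lysed for RNA. Reporter transcripts were quantified by RT-PCR and capillary electrophoresis, and activity was fitted bidirectionally against DMSO.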

Assay [11] in a line: ATG_EGR_CIS: Attagene CIS-FACTORIAL HepG2 Assay for human Early Growth Response 1 (EGR1) (AID 2282938). Particulars: HepG2 Attagene CIS-FACTORIAL EGR reporter mRNA; actives raise or lower the signal. In outline:
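Endogenous TF activity in HepG2 liver cells was gauged through cis-promoter reporter constructs transiently transfected. After 24 h dosing, reporter mRNA was quantified by RT-PCR and capillary electrophoresis, and curves fitted in both directions versus DMSO.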

A short description of assay [12]: ATG_Ets_CIS: Attagene CIS-FACTORIAL HepG2 Assay for human Erythroblast Transformation Specific (ETS) (AID 2282941). Particulars: HepG2 ETS cis-reporter transcription, actives raise or lower the signal. In outline:
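Multiplexed reporter transcript profiling: HepG2, 24 h treatment, total RNA to cDNA, PCR, 6-FAM labelling, HpaI cut, capillary electrophoresis. Gain- or loss-of-signal fitted against DMSO.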

Assay [13] can be described thus: ATG_FoxO_CIS: Attagene CIS-FACTORIAL HepG2 Assay for human Forkhead box O (FoxO) (AID 2282943). The following applies: HepG2 Attagene cis-reporter, FoxO element, mRNA; actives raise or lower the signal. The method, boiled down: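 Values reflect reporter mRNA induction or loss in HepG2 cells 24 h post-dosing, fitted bidirectionally with DMSO as negative control and baseline. Detection used RT-PCR and fluorescence capillary electrophoresis.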

The nature of assay [14]: ATG_GATA_CIS: Attagene CIS-FACTORIAL HepG2 Assay for human GATA Binding Protein (AID 2282944). The following applies: HepG2 GATA cis-element reporter, Attagene multiplex mRNA; actives raise or lower the signal. In outline: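 HepG2 cells transiently transfected with multiplexed cis-element reporter units measure endogenous GATA activity; after 24 h compound exposure, reporter mRNA quantified by RT-PCR and capillary electrophoresis. Changes fitted in both directions vs DMSO.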

Assay [15] in a line: ATG_GLI_CIS: Attagene CIS-FACTORIAL HepG2 Assay for human Zinc Finger Protein GLI1 (AID 2282945). Particulars: HepG2, Attagene cis-factorial reporter mRNA, GLI element; actives raise or lower the signal. The method, boiled down:
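HepG2 cells transiently transfected with cis-promoter multiplexed reporter units report endogenous transcription factor activity. After 24 h chemical exposure, reporter mRNA was quantified by RT-PCR, 6-FAM labelling, HpaI digestion and capillary electrophoresis, with bidirectional fitting against DMSO.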

Assay [16] in a line: ATG_ISRE_CIS: Attagene CIS-FACTORIAL HepG2 Assay for human Interferon Regulatory Factor 1 (IRF1) binding to an Interferon-Stimulated Response Element (ISRE) (AID 2282948). The following applies: HepG2 ISRE cis-reporter (Attagene), mRNA transcription readout; actives raise or lower the signal. The method, boiled down:
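Signal reflects induction or loss of ISRE-linked reporter mRNA in transiently transfected HepG2 cells after a 24 h treatment, detected by fluorescent RT-PCR fragments on capillary electrophoresis and normalised to DMSO.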

Assay [17] is described as follows: ATG_M_32_CIS: Attagene CIS-FACTORIAL HepG2 Assay for M32 Transcription Factor (Internal Marker) (AID 2282949).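 Also: background control marker of the multiplexed CIS panel rather than a real target.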 Particulars: HepG2 Attagene cis-factorial M32 reporter, mRNA; actives raise or lower the signal. In outline: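 HepG2 human liver cells transiently transfected with cis-promoter-driven multiple reporter transcription units, dosed 24 h. Reporter mRNA quantified by RT-PCR, FAM-labelled primer extension, HpaI digest and capillary electrophoresis; bidirectional fit versus DMSO baseline.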

Assay [18] in a line: ATG_M_06_CIS: Attagene CIS-FACTORIAL HepG2 Assay for M06 Transcription Factor (Internal Marker) (AID 2282950). Particulars: HepG2 Attagene CIS-FACTORIAL M06 internal marker reporter; actives raise or lower the signal. The method, boiled down:
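Internal background marker within multiplexed cis-reporter HepG2 system. Cells transiently transfected, dosed 24 h; reporter mRNA measured by RT-PCR, HpaI digestion and capillary electrophoresis. Bidirectional fit relative to DMSO.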

Assay [19] addresses Paired box protein Pax-6 (Homo sapiens) (UniProt P26367). In words: ATG_Pax6_CIS: Attagene CIS-FACTORIAL HepG2 Assay for human Paired Box 6 (PAX6) (AID 2282956). Particulars: HepG2 CIS-FACTORIAL PAX6 reporter transcription, RNA readout; actives raise or lower the signal. The method, boiled down: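 Values derive from bidirectional curve fitting of reporter mRNA signal relative to DMSO. HepG2 cells bearing transfected cis-regulated MRTUs were exposed for 24 h; transcripts were read by RT-PCR and capillary electrophoresis.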

Assay [20] in a line: ATG_PXRE_CIS: Attagene CIS-FACTORIAL HepG2 Assay for human Pregnane X Receptor Element (PXRE) (AID 2282957). The following applies: HepG2 Attagene CIS-FACTORIAL PXRE reporter, mRNA; actives raise or lower the signal. The method, boiled down: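 Fluorescent capillary electrophoresis of amplified reporter cDNA gave the signal, collected 24 h after dosing HepG2 cells that held transfected cis-element reporter constructs.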

Active and inactive are the calls of the source. The calls were made as follows: active = hit-call score of the fitted dose curve at least 0.9, where 1 is the maximum; inactive = score below 0.9.

The term AC50 denotes the concentration at which the activity in the assay is half-maximal.

Transcription factor E2F1 (Homo sapiens), sequence (Q01094 whole entry, looked up): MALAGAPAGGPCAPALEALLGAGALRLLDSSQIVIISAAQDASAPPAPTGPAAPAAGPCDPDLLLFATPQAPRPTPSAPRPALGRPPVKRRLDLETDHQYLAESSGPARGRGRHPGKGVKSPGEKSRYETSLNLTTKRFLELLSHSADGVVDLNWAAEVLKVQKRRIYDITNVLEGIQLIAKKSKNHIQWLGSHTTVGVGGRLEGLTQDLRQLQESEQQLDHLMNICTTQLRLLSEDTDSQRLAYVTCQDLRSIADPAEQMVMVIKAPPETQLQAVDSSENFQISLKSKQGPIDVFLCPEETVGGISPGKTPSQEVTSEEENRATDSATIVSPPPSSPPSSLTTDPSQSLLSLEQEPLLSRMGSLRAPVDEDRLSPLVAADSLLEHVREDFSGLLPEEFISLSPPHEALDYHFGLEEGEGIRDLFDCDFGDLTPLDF
CCAAT/enhancer-binding protein beta (Homo sapiens), sequence (P17676 whole entry, looked up): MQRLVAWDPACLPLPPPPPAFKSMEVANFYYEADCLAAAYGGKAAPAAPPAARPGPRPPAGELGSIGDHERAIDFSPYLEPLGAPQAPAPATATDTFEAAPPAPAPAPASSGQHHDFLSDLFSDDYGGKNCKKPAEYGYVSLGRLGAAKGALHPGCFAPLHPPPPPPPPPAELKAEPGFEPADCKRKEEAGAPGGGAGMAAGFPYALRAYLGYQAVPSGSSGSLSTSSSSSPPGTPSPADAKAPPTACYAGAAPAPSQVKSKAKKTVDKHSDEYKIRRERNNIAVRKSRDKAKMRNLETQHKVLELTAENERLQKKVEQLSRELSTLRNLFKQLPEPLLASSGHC
Paired box protein Pax-6 (Homo sapiens), sequence (P26367 whole entry, looked up): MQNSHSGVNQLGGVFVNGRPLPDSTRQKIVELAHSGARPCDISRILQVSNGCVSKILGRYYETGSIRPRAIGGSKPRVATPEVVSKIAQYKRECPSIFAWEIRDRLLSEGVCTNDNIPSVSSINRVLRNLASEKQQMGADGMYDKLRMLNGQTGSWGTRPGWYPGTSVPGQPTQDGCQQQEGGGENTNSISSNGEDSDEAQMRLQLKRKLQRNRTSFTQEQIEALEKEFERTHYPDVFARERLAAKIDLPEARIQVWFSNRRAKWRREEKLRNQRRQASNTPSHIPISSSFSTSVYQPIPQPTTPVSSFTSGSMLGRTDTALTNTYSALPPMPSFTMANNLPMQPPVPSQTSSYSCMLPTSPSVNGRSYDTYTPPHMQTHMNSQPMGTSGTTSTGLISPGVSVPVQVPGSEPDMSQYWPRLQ

`C=C1CC[C@H]2C[C@@H]1C2(C)C`: the AC50 in [1] is 26 µM (active); in [7], 26.1 µM (active); in assay [20], 11.5 µM (active). Moreover, the result in assay [2], in assay [3], in assay [4], in [5], in assay [6] and in [8] was inactive. Moreover, the result in assay [9], in assay [10], in [11], in assay [12], in assay [13] and in [14] was inactive. Further, the result in assay [15], in assay [16], in assay [17], in [18] and in assay [19] was inactive.
With `CCc1cc(C(N)=S)ccn1`, the result in assay [1], in [2], in [3], in [4], in assay [5] and in assay [6] was inactive. Besides, the call in assay [7], in assay [8], in [9], in assay [10], in assay [11] and in [12] was inactive. Besides, the outcome in assay [13], in [14], in assay [15], in assay [16], in assay [17] and in assay [18] was inactive. Moreover, the compound was classed as inactive in [19]. In assay [20], the concentration at half-maximal activity (AC50) is 157 µM (active).
Take `Brc1ccc(Oc2ccc(Br)cc2)cc1`: the result in [1], in assay [2], in assay [4], in [6], in assay [8] and in [9] was inactive. Moreover, the outcome in assay [10], in assay [11], in assay [12], in [13], in assay [14] and in [15] was inactive. Also, the call in assay [16], in [17], in assay [18] and in assay [19] was inactive. Further, the AC50 in assay [3] is 40.4 µM (active); in [5] it was 56.5 µM (active); in assay [7], 86.9 µM (active); in assay [20], 27.3 µM (active).
Take `Cc1cc(-n2nc3ccc(Cl)cc3n2)c(O)c(C(C)(C)C)c1`: the call in assay [1], in assay [2], in [3], in assay [4], in assay [5] and in assay [6] was inactive. The compound was classed as inactive in assay [7], in [8], in [9], in [10], in [11] and in assay [12]. Further, the outcome in assay [13], in assay [14], in [15], in [16], in assay [17] and in [18] was inactive. For the same compound, the compound was called inactive in assay [19]. Besides, the AC50 in assay [20] was 2.86 µM (active).

These data come from PubChem BioAssay (EPA / NIEHS).
